{
  "source": "PubChem BioAssay",
  "data": [
    {"assay": "viability loss of caspase-8 NB7 cells with TRAIL – with/without TRAIL, luminescence panel, confirmation (AID 651596)", "details": "NB7 neuroblastoma + caspase-8, without TRAIL, NB7 Caspase-8, without TRAIL, mean of runs, at 10 µM", "units": {"activity": "%"}, "values": [
      {"compound": "COc1ccc(OC)c2sc(N(CCN(C)C)C(=O)/C=C/c3cccs3)nc12", "activity": 98.8},
      {"compound": "COc1ccc(-c2nc3ccccc3c(=O)[nH]2)cc1", "activity": 77.5},
      {"compound": "CNc1nnc(-c2ccc(N(C)C)cc2)s1", "activity": 61.2},
      {"compound": "CN(C)CCCN(C(=O)c1cc2cc([N+](=O)[O-])ccc2s1)c1nc2cc3c(cc2s1)OCCO3", "activity": 83},
      {"compound": "Cc1cccc(NC(=O)CCc2ccc(N3C(N)=NC(N)=NC3(C)C)cc2)c1", "activity": 80.4},
      {"compound": "COc1ccc(Cn2c(SCc3ccc(C)cc3)nc3cc(OC)c(OC)cc3c2=N)cc1Cl", "activity": 99.3},
      {"compound": "Nc1nc(N)c2cc(S(=O)(=O)c3ccc4ccccc4c3)ccc2n1", "activity": 72.5},
      {"compound": "O=C(N/N=C/c1ccc2ncccc2c1)c1ccco1", "activity": 70.7},
      {"compound": "CCOc1ccc(-n2c(SCC(N)=O)nc3c([nH]c4ccccc43)c2=O)cc1", "activity": 56.5},
      {"compound": "Cc1cc(C)n2nc(C(=O)Nc3ccc4c(c3)OCCO4)nc2n1", "activity": 47.2},
      {"compound": "O=C(NC1=NC2CCCCC2N1)c1ccccc1", "note": "(stereo not given)", "activity": 52.1},
      {"compound": "Cc1ccc(/C(N)=N/OC(=O)c2ccc(F)cc2)cc1", "activity": 92.5},
      {"compound": "O=C1c2ccccc2S(=O)(=O)c2cc(N3CCOCC3)ccc21", "activity": 73.9},
      {"compound": "C=CCNc1ncnc2c1ncn2C1OC(CO)C(O)C1O", "note": "(stereo not given)", "activity": 60.6},
      {"compound": "Cc1ccc(C(=O)N/N=C\\c2ccc[nH]2)cc1[N+](=O)[O-]", "activity": 79.4},
      {"compound": "CC(OC(=O)c1cc(O)c2ccccc2c1O)C(=O)Nc1ccc(C(N)=O)cc1", "note": "(stereo not given)", "activity": 49.2},
      {"compound": "Oc1cccc2ccc(Nc3ccccn3)nc12", "activity": 95.5},
      {"compound": "CC(C)c1ccc2c(c1)CC[C@H]1[C@](C)(CN)CCC[C@]21C", "activity": 97.2},
      {"compound": "CNC[C@@H](Cc1ccccc1)NC[C@@H](CC1CCCCC1)NCCCc1ccccc1", "activity": 99.6},
      {"compound": "CC(C)CC(N)c1csc(NC(=O)c2cc(C(C)(C)C)nn2Cc2ccccc2)n1", "note": "(stereo not given)", "activity": 92.4},
      {"compound": "OC(c1ccccc1)(c1ccccc1)C1CCN(CCCOc2ccc3c(c2)CCCC3)CC1", "activity": 48.9},
      {"compound": "O=C(Nc1ccc2c(c1)OCCO2)c1ccc2nccnc2c1", "activity": 50.4},
      {"compound": "O=C(Nc1cccc(-c2ccc(N3CCCCC3)nn2)c1)C(F)(F)F", "activity": 95.2},
      {"compound": "COc1ccc(/C=C/c2cc(-c3ccc(C)cc3)o[n+]2C)cc1", "activity": 90.6},
      {"compound": "COc1cc2c(cc1NC(=O)c1cccc([N+](=O)[O-])c1)oc1ccccc12", "activity": -9.4},
      {"compound": "COc1ccc2c(=O)cc(-c3ccccc3)n(C)c2c1", "activity": 60.1},
      {"compound": "Cc1nc2cc(NC(=O)N3c4ccccc4CC3C)ccc2n1C", "note": "(stereo not given)", "activity": 70.6},
      {"compound": "Cc1ccccc1-n1nnnc1Sc1nnnn1-c1ccccc1", "activity": 91.3},
      {"compound": "O=C(CSC(=S)N1CCCCC1)c1ccccc1", "activity": 35.2},
      {"compound": "COc1oc(C(=O)NC2CCCCC2)c(-c2ccc(Cl)cc2)c1S(=O)(=O)c1ccccc1", "activity": 96.8},
      {"compound": "Cc1ccc(C(=O)Nc2ccc3c(c2)OCCO3)c(Cl)c1", "activity": 90.8},
      {"compound": "CC1=NN(c2nc(N)nc(/C(C#N)=C/c3ccc([N+](=O)[O-])o3)n2)C(C)(C)C1", "activity": 98.6},
      {"compound": "COc1ccc(CC(N)c2csc(NC(=O)c3cc(C(C)(C)C)nn3Cc3ccccc3)n2)cc1", "note": "(stereo not given)", "activity": 90.5},
      {"compound": "COc1ccc2nc(-c3ccccc3)[nH]c2c1", "activity": 65.5},
      {"compound": "CCOc1ccc(NC(=O)Nc2cccnc2)cc1", "activity": 40.9},
      {"compound": "O=C(Nc1ccc(N2CCN(C(=O)c3cccs3)CC2)cc1)c1ccc([N+](=O)[O-])o1", "activity": 99.8},
      {"compound": "CC(=O)c1sc(NC(=O)c2ccc(C(C)(C)C)cc2)nc1C", "activity": 35.9},
      {"compound": "Cc1cccc(-n2ncc3c(NC4CCCCC4)ncnc32)c1", "activity": 54.5},
      {"compound": "N=c1oc2cc(O)ccc2cc1C(=O)Nc1ccc(Cl)cc1", "activity": 39.3},
      {"compound": "Cc1cc(/C(N)=N/OC(=O)c2ccccc2Cl)no1", "activity": 68.1}
    ]}
  ]
}
